Laboratory results as given in PubChem BioAssay.
Values joined by “and” are separate entries in the source; they are usually repeats but may differ in a detail not shown here. Equal values may be shown once. Inconclusive results are not listed. Active and inactive are the calls of the source.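 Rule for the calls, unless noted: active = normalized viability below 100% at a tested concentration; inactive = the rest.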

Assays:
[1] = viability loss in pontine glioma line – cell-based, SU-DIPG-XVII, MIPE5.0, CellTiter-Glo, qHTS, dose response (AID 1347060; cut-off not given, nearly all actives have AC50 up to about 26 µM;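 for AC50: cells exposed to compound for 48 hours before viability readout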); conditions: CellTiter-Glo ATP luminescence
[2] = viability loss in pontine glioma line – cell-based, JHH-DIPG-1, MIPE4.0, CellTiter-Glo, qHTS, dose response (AID 1347062; cut-off not given, nearly all actives have AC50 up to about 27 µM;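 for AC50: cells exposed to compound for two days before readout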); conditions: JHH-DIPG-1 viability, CellTiter-Glo ATP luminescence
[3] = viability loss in pontine glioma line – cell-based, SU-DIPG-IV, MIPE4.0, CellTiter-Glo, qHTS, dose response (AID 1347063; cut-off not given, nearly all actives have AC50 up to about 30 µM;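 note: compound exposure lasted 48 hours before the viability readout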); conditions: CellTiter-Glo ATP luminescence
[4] = viability loss in pontine glioma line – cell-based, SU-DIPG-XIII, MIPE5.0, CellTiter-Glo, qHTS, dose response (AID 1347064; cut-off not given, nearly all actives have AC50 up to about 23 µM;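 for AC50: cells exposed to compound for 48 hours before the viability read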); conditions: CellTiter-Glo ATP luminescence
[5] = viability loss in pontine glioma line – cell-based, SU-DIPG-XXV, MIPE5.0, CellTiter-Glo, qHTS, dose response (AID 1347065; cut-off not given, nearly all actives have AC50 up to about 26 µM;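 note: cells exposed to compound for 48 hours before ATP readout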); conditions: CellTiter-Glo ATP luminescence
[6] = JHH-DIPG-1 glioma cell viability, MIPE5.0 library, CellTiter-Glo luminescence, qHTS (AID 1347067; cut-off not given, nearly all actives have AC50 up to about 26 µM;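 note: cells exposed to compound for 48 hours before readout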); conditions: JHH-DIPG-1 glioma viability, CellTiter-Glo ATP luminescence
[7] = P. berghei load reduction in hepatocytes – cell-based, HepG2, luciferase luminescence, HepG2 viability, primary screen (AID 624349; in the data active = parasite load remaining mostly below about 12%, no sharp cut-off; inactive = mostly above about 10%;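 note: 100% = mean of DMSO negative control wells on the same plate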); conditions: P. berghei liver stage in HepG2, luciferase luminescence, concentration not given here; parasite load remaining: stronger effect = lower value; viability: measured here: HepG2 viability without parasites
[8] = growth inhibition of DIPG cells – cell-based, MIPE5.0 library, qHTS (AID 1347068; cut-off not given, nearly all actives have IC50 up to about 30 µM;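 for IC50: cells exposed to compound for 48 hours before viability readout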); conditions: SU-DIPG-XXV viability
[9] = viability loss with induced miR-34 in A549 – imaging, A549 dox-inducible miR-34, nuclei and caspase counts, primary screen (AID 1347080;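 active = compounds whose cell count with miR-34 switched on is under 0.7 times the count with it off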); conditions: A549 miR-34 inducible, Hoechst nuclei count, 48 h
[10] = MELAS cybrid and Rieske KO viability enhancers – cell-based, MELAS cybrids, Rieske KO mouse fibroblasts, CellTiter-Glo, primary screen (AID 1508586;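 active = mean z-score across replicates of 1.96 or higher in either the MELAS or the Rieske mutant cell line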;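 note: z relative to plate mean and SD of compound and empty wells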); conditions: low glucose
[11] = drug combination growth inhibition, ovarian cancer – cell-based, oncology-focused library, rucaparib conditional, profiling panel (AID 1508598); conditions: patient-derived ovarian cancer cells, CellTiter-Glo viability, 144 h, stronger effect = lower value
[12] = stronger effect = lower value, cell number ratio, induced over uninduced
[13] = measured here: relative caspase fold change +Dox/-Dox
[14] = measured here: total cells with miR-34 induction, stronger effect = lower value
[15] = measured here: total cells without miR-34 induction

Structure (SMILES): OCCNC1CCCc2c1[nH]c1ccc(-c3ccccc3)cc21 (stereo not given)
- AC50 [1]: 18600 nM (active)
- AC50 [2]: 26400 nM (active)
- AC50 [3]: 20900 nM (active)
- AC50 [4]: 13200 nM (active)
- AC50 [5]: 10500 nM (active)
- AC50 [6]: 10500 nM (active)

Structure (SMILES): CN1CC[C@@H](c2c(O)cc(O)c3c(=O)cc(-c4ccccc4Cl)oc23)[C@@H](O)C1
- AC50 [1]: 468 nM (active)
- AC50 [2]: 105 nM (active)
- AC50 [3]: 74.3 nM (active)
- AC50 [4]: 332 nM (active)
- AC50 [5]: 468 nM (active)
- AC50 [6]: 590 nM (active)

Structure (SMILES): O=C1NC(=O)/C(=C/c2ccc3c(c2)OC(F)(F)O3)S1
- parasite load remaining [7]: 45.5% (inactive)
- viability [7]: 93.8%
- outcome [1]: inactive
- outcome [2]: inactive
- outcome [3]: inactive
- outcome [4]: inactive
- outcome [5]: inactive
- outcome [6]: inactive
- outcome [8]: inactive
- fold change [9, 12]: 0.88 (inactive) and 0.952 (inactive)
- fold change [9, 13]: 1.16 and 0.645
- cell count [9, 14]: 8070 and 5980
- cell count [9, 15]: 9160 and 6280

Structure (SMILES): O=C(Nc1cn[nH]c1-c1nc2ccc(CN3CCOCC3)cc2[nH]1)NC1CC1
- AC50 [1]: 1660 nM (active)
- AC50 [2]: 10500 nM (active)
- AC50 [3]: 1320 nM (active)
- AC50 [4]: 5900 nM (active)
- AC50 [5]: 661 nM (active)
- AC50 [6]: 1860 nM (active)
- IC50 [8]: 8330 nM (active)
- fold change [9, 12]: 1.08 (inactive)
- fold change [9, 13]: 0.829
- cell count [9, 14]: 1190
- cell count [9, 15]: 1110
- z-score ([10]; MELAS cybrid survival, CellTiter-Glo 48 h, stronger effect = higher value): 2.04 (active)
- z-score ([10]; Rieske KO mouse fibroblast survival, CellTiter-Glo 72 h): -1.89
- viability ([11]; at 0.000305 µM, OCI-C5x cells, with rucaparib 10 µM, 100% = cells with rucaparib alone): 103% (inactive)
- viability ([11]; at 0.000305 µM, OCI-C5x cells, without rucaparib): 125% (inactive)
- viability ([11]; at 0.000305 µM, OCI-P5x cells, with rucaparib 20 µM, 100% = cells with rucaparib alone): 120% (inactive)
- viability ([11]; at 0.000305 µM, OCI-P5x cells, without rucaparib): 122% (inactive)
- viability ([11]; at 0.00122 µM, OCI-C5x cells, with rucaparib 10 µM, 100% = cells with rucaparib alone): 128% (inactive)
- viability ([11]; at 0.00122 µM, OCI-C5x cells, without rucaparib): 132% (inactive)
- viability ([11]; at 0.00122 µM, OCI-P5x cells, with rucaparib 20 µM, 100% = cells with rucaparib alone): 111% (inactive)
- viability ([11]; at 0.00122 µM, OCI-P5x cells, without rucaparib): 116% (inactive)
- viability ([11]; at 0.00488 µM, OCI-C5x cells, with rucaparib 10 µM, 100% = cells with rucaparib alone): 116% (inactive)
- viability ([11]; at 0.00488 µM, OCI-C5x cells, without rucaparib): 119% (inactive)
- viability ([11]; at 0.00488 µM, OCI-P5x cells, with rucaparib 20 µM, 100% = cells with rucaparib alone): 116% (inactive)
- viability ([11]; at 0.00488 µM, OCI-P5x cells, without rucaparib): 118% (inactive)
- viability ([11]; at 0.0195 µM, OCI-C5x cells, with rucaparib 10 µM, 100% = cells with rucaparib alone): 102% (inactive)
- viability ([11]; at 0.0195 µM, OCI-C5x cells, without rucaparib): 111% (inactive)
- viability ([11]; at 0.0195 µM, OCI-P5x cells, with rucaparib 20 µM, 100% = cells with rucaparib alone): 120% (inactive)
- viability ([11]; at 0.0195 µM, OCI-P5x cells, without rucaparib): 105% (inactive)
- viability ([11]; at 0.0781 µM, OCI-C5x cells, with rucaparib 10 µM, 100% = cells with rucaparib alone): 82% (active)
- viability ([11]; at 0.0781 µM, OCI-C5x cells, without rucaparib): 108% (inactive)
- viability ([11]; at 0.0781 µM, OCI-P5x cells, with rucaparib 20 µM, 100% = cells with rucaparib alone): 111% (inactive)
- viability ([11]; at 0.0781 µM, OCI-P5x cells, without rucaparib): 76.9% (active)
- viability ([11]; at 0.313 µM, OCI-C5x cells, with rucaparib 10 µM, 100% = cells with rucaparib alone): 89.8% (active)
- viability ([11]; at 0.313 µM, OCI-C5x cells, without rucaparib): 104% (inactive)
- viability ([11]; at 0.313 µM, OCI-P5x cells, with rucaparib 20 µM, 100% = cells with rucaparib alone): 109% (inactive)
- viability ([11]; at 0.313 µM, OCI-P5x cells, without rucaparib): 66.7% (active)
- viability ([11]; at 1.25 µM, OCI-C5x cells, with rucaparib 10 µM, 100% = cells with rucaparib alone): 36.1% (active)
- viability ([11]; at 1.25 µM, OCI-C5x cells, without rucaparib): 48.8% (active)
- viability ([11]; at 1.25 µM, OCI-P5x cells, with rucaparib 20 µM, 100% = cells with rucaparib alone): 118% (inactive)
- viability ([11]; at 1.25 µM, OCI-P5x cells, without rucaparib): 53.2% (active)
- viability ([11]; at 5 µM, OCI-C5x cells, with rucaparib 10 µM, 100% = cells with rucaparib alone): 26.8% (active)
- viability ([11]; at 5 µM, OCI-C5x cells, without rucaparib): 18.2% (active)
- viability ([11]; at 5 µM, OCI-P5x cells, with rucaparib 20 µM, 100% = cells with rucaparib alone): 39.6% (active)
- viability ([11]; at 5 µM, OCI-P5x cells, without rucaparib): 18.8% (active)
